Data published in PubChem BioAssay (EPA / NIEHS).
“And” between values parts separate entries of the source, which are not always exact repeats. Equal entries are not always repeated. Inconclusive results are not listed. Some structures have more than one record in an assay (separate samples or runs), and their calls can disagree. The source made the active and inactive calls. The calls were made as follows, unless noted: active = hit-call score of the fitted dose curve at least 0.9, where 1 is the maximum; inactive = score below 0.9.

Assays:
[1] = biological target: Bile acid receptor (Homo sapiens) (UniProt Q96RI1); test: ATG_FXR_TRANS: Attagene TRANS-FACTORIAL HepG2 Assay for Farnesoid X Receptor (FXR) (AID 2282979; active = hit-call score of the fitted dose curve at least 0.9, where 1 is the maximum;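 also: hits raise reporter mRNA above DMSO so AC50 marks FXR activation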); conditions: HepG2 Attagene TRANS FXR-GAL4 reporter transcription
Method in brief: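 Reporter transcripts from transfected HepG2 cells were measured 24 h after dosing, using RT-PCR with capillary electrophoresis of 6-FAM-labelled fragments. The read-out reflects activity of exogenous FXR-Gal4 chimera on GAL4-UAS units, with induction relative to DMSO.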

[2] = biological target: Oxysterols receptor LXR-beta (Homo sapiens) (UniProt P55055); test: ATG_LXRb_TRANS: Attagene TRANS-FACTORIAL HepG2 Assay for human Liver X Receptor beta (LXRb) (AID 2282981; active = hit-call score of the fitted dose curve at least 0.9, where 1 is the maximum); conditions: HepG2 Attagene TRANS GAL4-LXRb reporter, mRNA
Method in brief: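 After 24 h of chemical treatment, transfected HepG2 cells yield total RNA; reporter cDNA is PCR-amplified, FAM-labelled, HpaI-cut and run on capillary electrophoresis. Signal reflects chimeric LXRb-Gal4 activity on GAL4-UAS reporters.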

[3] = biological target: Hepatocyte nuclear factor 4-alpha (Homo sapiens) (UniProt P41235); test: ATG_HNF4a_TRANS: Attagene TRANS-FACTORIAL HepG2 Assay for human Hepatocyte Nuclear Factor 4 alpha (HNF4a) (AID 2282982; active = hit-call score of the fitted dose curve at least 0.9, where 1 is the maximum); conditions: HepG2 HNF4a transactivation reporter, mRNA readout
Method in brief: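 Multiplexed reporter assay: transfected HepG2, 24 h exposure, total RNA → oligo(dT) RT → PCR → 6-FAM extension → HpaI digest → CE fluorescence. DMSO = negative control.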

[4] = ATG_M_06_TRANS: Attagene TRANS-FACTORIAL HepG2 Assay for M06 Transcription Factor (Internal Marker) (AID 2282983; active = hit-call score of the fitted dose curve at least 0.9, where 1 is the maximum;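 also: reporter transcript level by RT-PCR then capillary electrophoresis fluorescence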); conditions: HepG2 Attagene TRANS M06 internal marker reporter
Method in brief: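 Background-control reporter readout: after 24 h chemical exposure of transiently transfected HepG2 (GAL4-UAS reporter units), mRNA quantified by RT-PCR with fluorescent labeling and capillary electrophoresis. Gain-of-signal fitting against DMSO baseline.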

[5] = biological target: Transcriptional activator Myb (Homo sapiens) (UniProt P10242); test: ATG_Myb_CIS: Attagene CIS-FACTORIAL HepG2 Assay for human Myeloblastosis (Myb) Proto-Oncogene Transcription Factor (AID 2282986); conditions: HepG2 Attagene CIS-FACTORIAL Myb reporter transcription; actives raise or lower the signal
Method in brief: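 Endogenous transcription factor activity at a Myb-responsive cis element is reported in human liver HepG2 cells after 24 h chemical treatment. Reporter mRNA is detected by RT-PCR and capillary electrophoresis fluorescence, with DMSO as baseline.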

[6] = biological target: Nuclear respiratory factor 1 (Homo sapiens) (UniProt Q16656); test: ATG_NRF1_CIS: Attagene CIS-FACTORIAL HepG2 Assay for human Nuclear Respiratory Factor 1 (NRF1) Orphan Gene (AID 2282987); conditions: HepG2 NRF1 cis-element reporter, Attagene multiplex; actives raise or lower the signal
Method in brief: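 Human hepatoma HepG2 cells carrying transfected promoter-regulated reporter units were incubated with test chemicals for 24 h. Reporter transcripts were measured by RT-PCR plus capillary electrophoresis, and endpoints derived by bidirectional fitting with DMSO as baseline.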

[7] = ATG_NFI_CIS: Attagene CIS-FACTORIAL HepG2 Assay for human Nuclear Factor I (NFI) (AID 2282989); conditions: HepG2 cis-regulatory reporter, NFI response element transcription; actives raise or lower the signal
Method in brief: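 HepG2 cells transiently transfected with cis-element-driven multiplexed reporter transcription units, dosed for 24 h. Reporter mRNA quantified by RT-PCR, fluorescent labelling, HpaI digestion and capillary electrophoresis; bidirectional fit versus DMSO baseline.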

[8] = biological target: Myc proto-oncogene protein (Homo sapiens) (UniProt P01106); test: ATG_Myc_CIS: Attagene CIS-FACTORIAL HepG2 Assay for human Myelocytomatosis (Myc) Proto-Oncogene Transcription Factor (AID 2282990); conditions: HepG2, Attagene cis-reporter transcription factor activity; actives raise or lower the signal
Method in brief: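 HepG2, transient MRTU transfection (cis promoters, endogenous TFs); 24 h dosing; TriZol RNA → oligo(dT) RT → PCR → 6-FAM primer extension → HpaI cut → CE. Bidirectional fit vs DMSO.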

[9] = ATG_NF_kB_CIS: Attagene CIS-FACTORIAL HepG2 Assay for human Nuclear Factor Kappa B (NF-kB) (AID 2282991); conditions: HepG2 Attagene cis-factorial NF-kB reporter mRNA; actives raise or lower the signal
Method in brief: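 Multiplexed cis-reporter assay in transiently transfected HepG2. 24 h treatment; RNA isolated, RT-PCR, labelled fragments resolved by CE. DMSO baseline.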

[10] = ATG_NRF2_ARE_CIS: Attagene CIS-FACTORIAL HepG2 Assay for human Nuclear Factor Erythroid 2 Related Factor 2 (NFR2) response to Antioxidant Response Elements (ARE) (AID 2282992); conditions: HepG2 Attagene ARE/NRF2 reporter, transcription factor activity; actives raise or lower the signal;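 as to AC50: reporter mRNA level measured by RT-PCR and capillary electrophoresis fluorescence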
Method in brief: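 Fluorescence intensity of reporter-specific cDNA fragments, separated by capillary electrophoresis, reflects mRNA induction in transfected HepG2 cells at 24 h. Activity is fitted bidirectionally, DMSO serving as baseline.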

[11] = ATG_Oct_MLP_CIS: Attagene CIS-FACTORIAL HepG2 Assay for human Octamer-Binding Transcription Factor (Oct) (AID 2282993); conditions: HepG2 Attagene cis-factorial Oct reporter, mRNA; actives raise or lower the signal
Method in brief: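 HepG2 cells transiently transfected with cis-promoter-driven multiplexed reporter transcription units, dosed for 24 h. Reporter mRNA quantified by RT-PCR, fluorescent labelling, HpaI digestion and capillary electrophoresis; bidirectional fits versus DMSO baseline.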

[12] = biological target: Cellular tumor antigen p53 (Homo sapiens) (UniProt P04637); test: ATG_p53_CIS: Attagene CIS-FACTORIAL HepG2 Assay for human p53 Transcription Factor (AID 2282994); conditions: HepG2 p53 cis-element reporter, Attagene mRNA; actives raise or lower the signal
Method in brief: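 Transiently transfected HepG2 (multiple cis reporter transcription units); exposure 24 h; reporter RNA via RT-PCR, 6-FAM extension, 2 h HpaI digest at 37 C, CE detection; DMSO baseline.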

[13] = BSK_3C_TissueFactor: BioMAP Diversity Plus: 3C Assay for Tissue Factor Biomarker Activity (AID 2282997); conditions: BioMAP 3C HUVEC, tissue factor biomarker readout; actives raise or lower the signal
Method in brief: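 Tissue factor on primary human umbilical vein endothelium was read by ELISA 24 h after dosing, gain or loss relative to DMSO. Cytotoxicity ran alongside via SRB (0.1%, TCA-fixed, 560 nm).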

[14] = BSK_3C_uPAR: BioMAP Diversity Plus: 3C Assay for Urokinase-type plasminogen activator receptor (uPAR) Biomarker Activity (AID 2282998); conditions: BioMAP 3C HUVEC, uPAR biomarker ELISA; actives raise or lower the signal
Method in brief: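 Human umbilical vein endothelial primary cells were exposed to test chemical for 24 h. Cell-surface uPAR was then quantified by ELISA, and responses were fitted bidirectionally against DMSO as negative control and baseline.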

[15] = BSK_3C_VCAM1: BioMAP Diversity Plus: 3C Assay for Vascular cell adhesion molecule 1 (VCAM1) Biomarker Activity (AID 2282999); conditions: BioMAP 3C HUVEC, VCAM1 ELISA, cytokine-stimulated; actives raise or lower the signal
Method in brief: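 Activity fitted in both directions relative to DMSO, with ELISA measurement of the surface marker on primary HUVEC (3C) at 24 h post-treatment; parallel SRB staining (0.1% SRB, TCA-fixed, 560 nm) flagged overt cytotoxicity.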

[16] = BSK_4H_Eotaxin3: BioMAP Diversity Plus: 4H Assay for Eotaxin 3 Biomarker Activity (AID 2283000); conditions: primary human endothelial cells (HUVEC); actives raise or lower the signal
Method in brief: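 Human umbilical vein endothelial cells (BSK_4H system) dosed with test chemical; Eotaxin-3 (CCL26) measured by ELISA 24 h after dosing. Bidirectional curve fitting relative to DMSO negative control as baseline.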

[17] = biological target: human Peroxisome Proliferator-activated Receptor alpha (PPARa), PPARA (gene 5465) (UniProt Q07869); test: ATG_PPARa_TRANS: Attagene TRANS-FACTORIAL HepG2 Assay for human Peroxisome Proliferator-activated Receptor alpha (PPARa) (AID 2283001; active = hit-call score of the fitted dose curve at least 0.9, where 1 is the maximum;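 as to AC50: potency for gain of reporter signal over DMSO so agonist or activator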)
Method in brief: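 Transfected HepG2 cells treated with test chemical for 24 h. RNA isolated, reverse-transcribed with oligo(dT), PCR-amplified, FAM-labelled and HpaI-digested. Fragments sized by capillary electrophoresis; gain-of-signal fit relative to DMSO.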

[18] = biological target: Nuclear receptor subfamily 4 group A member 2 (Homo sapiens) (UniProt P43354); test: ATG_NURR1_TRANS: Attagene TRANS-FACTORIAL HepG2 Assay for human Nuclear Receptor Related Protein 1 (NURR1) (AID 2282985; active = hit-call score of the fitted dose curve at least 0.9, where 1 is the maximum); conditions: HepG2 Attagene TRANS reporter, mRNA readout
Method in brief: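 Measures transcriptional activation by an exogenous NR-Gal4 chimera in transfected HepG2 liver cells. After 24 h, reporter RNA is reverse-transcribed, amplified and resolved by capillary electrophoresis; DMSO defines baseline.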

Measured: AC50

Sequence of Myc proto-oncogene protein (Homo sapiens) (P01106 whole entry, looked up): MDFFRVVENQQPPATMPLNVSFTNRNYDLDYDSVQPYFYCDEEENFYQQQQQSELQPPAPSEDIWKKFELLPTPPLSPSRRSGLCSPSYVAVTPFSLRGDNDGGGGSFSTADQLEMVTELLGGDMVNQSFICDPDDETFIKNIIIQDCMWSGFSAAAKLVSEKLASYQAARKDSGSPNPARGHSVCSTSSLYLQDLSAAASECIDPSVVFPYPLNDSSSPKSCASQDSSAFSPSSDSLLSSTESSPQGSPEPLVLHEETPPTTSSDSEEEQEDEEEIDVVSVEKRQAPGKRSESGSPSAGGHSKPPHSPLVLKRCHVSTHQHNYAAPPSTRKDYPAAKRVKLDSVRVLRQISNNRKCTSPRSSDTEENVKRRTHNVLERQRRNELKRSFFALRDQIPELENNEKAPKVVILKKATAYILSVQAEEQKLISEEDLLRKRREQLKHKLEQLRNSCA
Sequence of Nuclear receptor subfamily 4 group A member 2 (Homo sapiens) (P43354 whole entry, looked up, the tested form may be a part): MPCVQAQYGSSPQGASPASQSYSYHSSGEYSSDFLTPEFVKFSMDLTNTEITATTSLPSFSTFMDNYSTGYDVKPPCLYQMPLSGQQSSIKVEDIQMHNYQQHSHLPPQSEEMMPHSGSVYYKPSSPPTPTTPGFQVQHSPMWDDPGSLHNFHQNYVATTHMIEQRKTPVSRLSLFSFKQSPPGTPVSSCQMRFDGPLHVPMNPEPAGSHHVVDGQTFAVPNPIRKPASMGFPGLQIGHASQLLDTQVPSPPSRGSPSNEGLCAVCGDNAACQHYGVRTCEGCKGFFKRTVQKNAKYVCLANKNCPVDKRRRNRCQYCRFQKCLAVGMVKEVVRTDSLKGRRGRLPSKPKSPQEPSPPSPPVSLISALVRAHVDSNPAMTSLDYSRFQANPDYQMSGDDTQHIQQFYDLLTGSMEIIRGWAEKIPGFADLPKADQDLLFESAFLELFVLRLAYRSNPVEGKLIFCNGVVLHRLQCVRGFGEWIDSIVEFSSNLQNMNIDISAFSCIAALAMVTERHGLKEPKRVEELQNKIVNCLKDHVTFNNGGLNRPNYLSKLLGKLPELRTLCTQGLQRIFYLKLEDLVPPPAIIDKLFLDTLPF
Sequence of human Peroxisome Proliferator-activated Receptor alpha (PPARa), PPARA (gene 5465) (Q07869 whole entry, looked up, the tested form may be a part): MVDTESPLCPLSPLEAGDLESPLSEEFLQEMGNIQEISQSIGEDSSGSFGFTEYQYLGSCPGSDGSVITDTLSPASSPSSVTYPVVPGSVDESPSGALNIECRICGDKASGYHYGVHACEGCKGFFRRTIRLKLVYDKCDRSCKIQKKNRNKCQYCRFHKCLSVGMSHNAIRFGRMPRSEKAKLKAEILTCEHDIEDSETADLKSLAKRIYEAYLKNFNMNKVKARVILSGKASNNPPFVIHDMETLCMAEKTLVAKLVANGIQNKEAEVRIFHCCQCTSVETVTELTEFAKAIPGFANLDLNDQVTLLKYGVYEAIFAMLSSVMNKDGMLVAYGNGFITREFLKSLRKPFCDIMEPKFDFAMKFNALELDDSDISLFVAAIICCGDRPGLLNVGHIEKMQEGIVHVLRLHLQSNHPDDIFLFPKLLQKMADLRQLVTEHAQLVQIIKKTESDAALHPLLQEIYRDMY
Sequence of Oxysterols receptor LXR-beta (Homo sapiens) (P55055 whole entry, looked up, the tested form may be a part): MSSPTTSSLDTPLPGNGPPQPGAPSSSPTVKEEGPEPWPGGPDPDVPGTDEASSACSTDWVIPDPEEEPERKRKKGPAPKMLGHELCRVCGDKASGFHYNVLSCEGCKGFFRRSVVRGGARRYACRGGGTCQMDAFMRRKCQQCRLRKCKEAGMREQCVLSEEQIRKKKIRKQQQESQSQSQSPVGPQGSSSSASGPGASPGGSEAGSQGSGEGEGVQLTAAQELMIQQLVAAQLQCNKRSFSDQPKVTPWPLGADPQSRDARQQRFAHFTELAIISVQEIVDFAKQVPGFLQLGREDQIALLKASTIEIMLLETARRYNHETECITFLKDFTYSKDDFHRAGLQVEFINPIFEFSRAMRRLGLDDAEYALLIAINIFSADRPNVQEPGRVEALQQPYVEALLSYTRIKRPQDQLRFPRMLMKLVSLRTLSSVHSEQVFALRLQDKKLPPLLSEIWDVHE
Sequence of Nuclear respiratory factor 1 (Homo sapiens) (Q16656 whole entry, looked up): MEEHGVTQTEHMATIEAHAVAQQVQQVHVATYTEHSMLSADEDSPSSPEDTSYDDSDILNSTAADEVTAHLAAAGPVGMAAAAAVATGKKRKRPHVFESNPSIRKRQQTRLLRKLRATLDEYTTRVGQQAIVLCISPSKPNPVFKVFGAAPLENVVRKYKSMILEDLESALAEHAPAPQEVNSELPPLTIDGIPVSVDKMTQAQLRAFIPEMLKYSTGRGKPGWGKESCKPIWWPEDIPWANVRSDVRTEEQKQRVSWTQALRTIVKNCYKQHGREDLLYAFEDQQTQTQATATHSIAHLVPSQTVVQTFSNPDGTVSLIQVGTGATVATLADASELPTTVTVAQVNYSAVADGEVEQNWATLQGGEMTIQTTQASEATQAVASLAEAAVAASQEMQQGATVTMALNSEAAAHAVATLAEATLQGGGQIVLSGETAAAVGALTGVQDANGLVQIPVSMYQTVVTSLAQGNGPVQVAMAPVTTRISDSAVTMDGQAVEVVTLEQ
Sequence of Transcriptional activator Myb (Homo sapiens) (P10242 whole entry, looked up): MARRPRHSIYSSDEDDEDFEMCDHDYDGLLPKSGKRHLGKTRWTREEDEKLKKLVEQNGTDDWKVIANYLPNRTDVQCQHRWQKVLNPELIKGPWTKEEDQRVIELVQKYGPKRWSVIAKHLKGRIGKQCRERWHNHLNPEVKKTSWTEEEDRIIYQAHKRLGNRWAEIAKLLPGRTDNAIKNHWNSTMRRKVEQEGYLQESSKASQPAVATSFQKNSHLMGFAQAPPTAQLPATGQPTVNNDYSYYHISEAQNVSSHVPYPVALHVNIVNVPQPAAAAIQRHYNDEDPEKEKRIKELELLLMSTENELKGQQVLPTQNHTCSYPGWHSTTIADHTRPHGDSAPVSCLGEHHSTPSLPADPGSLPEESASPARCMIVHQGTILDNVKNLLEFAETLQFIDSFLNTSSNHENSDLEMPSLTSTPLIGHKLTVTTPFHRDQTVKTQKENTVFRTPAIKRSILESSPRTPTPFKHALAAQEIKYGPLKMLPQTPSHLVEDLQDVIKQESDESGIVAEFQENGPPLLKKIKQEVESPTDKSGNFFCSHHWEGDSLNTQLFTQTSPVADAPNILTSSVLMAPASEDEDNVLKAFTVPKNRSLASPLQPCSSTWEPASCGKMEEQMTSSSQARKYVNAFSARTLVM
Sequence of Cellular tumor antigen p53 (Homo sapiens) (P04637 whole entry, looked up): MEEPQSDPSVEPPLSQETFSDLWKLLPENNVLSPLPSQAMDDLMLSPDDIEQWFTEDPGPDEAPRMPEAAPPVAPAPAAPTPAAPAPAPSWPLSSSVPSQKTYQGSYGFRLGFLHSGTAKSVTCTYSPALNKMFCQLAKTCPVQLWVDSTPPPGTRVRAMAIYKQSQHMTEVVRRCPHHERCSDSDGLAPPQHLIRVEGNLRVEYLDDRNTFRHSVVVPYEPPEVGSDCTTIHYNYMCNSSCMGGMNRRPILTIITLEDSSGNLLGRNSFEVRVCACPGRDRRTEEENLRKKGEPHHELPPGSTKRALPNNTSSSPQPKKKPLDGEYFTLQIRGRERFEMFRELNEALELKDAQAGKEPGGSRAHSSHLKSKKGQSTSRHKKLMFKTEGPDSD
Sequence of Bile acid receptor (Homo sapiens) (Q96RI1 whole entry, looked up, the tested form may be a part): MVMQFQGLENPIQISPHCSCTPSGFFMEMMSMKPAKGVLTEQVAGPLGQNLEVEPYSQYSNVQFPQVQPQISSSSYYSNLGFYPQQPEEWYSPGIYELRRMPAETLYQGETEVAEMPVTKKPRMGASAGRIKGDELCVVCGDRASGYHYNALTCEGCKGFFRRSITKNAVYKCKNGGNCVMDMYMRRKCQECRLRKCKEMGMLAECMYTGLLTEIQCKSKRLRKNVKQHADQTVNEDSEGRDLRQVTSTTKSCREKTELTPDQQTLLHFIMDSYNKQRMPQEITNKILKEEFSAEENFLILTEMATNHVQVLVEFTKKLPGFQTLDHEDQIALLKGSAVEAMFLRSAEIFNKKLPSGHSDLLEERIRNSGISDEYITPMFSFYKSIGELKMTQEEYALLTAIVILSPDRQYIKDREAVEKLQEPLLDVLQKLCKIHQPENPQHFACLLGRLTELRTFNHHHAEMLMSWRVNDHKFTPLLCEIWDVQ
Sequence of Hepatocyte nuclear factor 4-alpha (Homo sapiens) (P41235 whole entry, looked up): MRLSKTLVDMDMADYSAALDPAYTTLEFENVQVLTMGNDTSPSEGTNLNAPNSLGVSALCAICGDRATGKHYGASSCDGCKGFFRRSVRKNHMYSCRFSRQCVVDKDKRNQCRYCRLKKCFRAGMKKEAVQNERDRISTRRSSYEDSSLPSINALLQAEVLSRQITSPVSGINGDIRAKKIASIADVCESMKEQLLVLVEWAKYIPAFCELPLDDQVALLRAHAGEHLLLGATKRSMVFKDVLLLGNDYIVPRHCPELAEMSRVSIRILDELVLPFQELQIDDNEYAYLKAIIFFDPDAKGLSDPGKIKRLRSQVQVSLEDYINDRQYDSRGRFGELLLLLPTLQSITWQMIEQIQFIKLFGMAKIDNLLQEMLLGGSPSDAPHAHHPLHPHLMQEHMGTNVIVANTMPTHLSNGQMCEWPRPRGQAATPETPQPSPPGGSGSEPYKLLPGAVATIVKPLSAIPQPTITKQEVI

c1ccc(C[n+]2cccc3ccccc32)cc1
inactive: [1] | [2] | [3] | [4] | [5] | [6] | [7] | [8] | [9] | [11] | [12] | [13] | [14] | [15] | [16] | [17]
active: [10] 67.9 µM

O=CCCCC=O
inactive: [1] | [2] | [3] | [4] | [18] | [5] | [6] | [7] | [8] | [9] | [10] | [11] | [12] | [17]
active: [9] 73.1 µM | [10] 169 µM | [13] 30.3 µM | [14] 33.3 µM | [15] 31.6 µM | [16] 31.4 µM

O=C(O)Cn1c(=O)n(Cc2ccc(Br)cc2F)c(=O)c2ccc(Cl)cc21
active: [9] 161 µM | [10] 26.5 µM
inactive: [1] | [4] | [18] | [5] | [6] | [7] | [8] | [11] | [12] | [13] | [14] | [15] | [16] | [17]

CCCCCCCCCCCC[N+](C)(C)C
inactive: [1] | [2] | [3] | [4] | [18] | [5] | [6] | [7] | [8] | [9] | [12] | [13]
active: [10] 25.3 µM and 18.9 µM | [14] 20 µM | [15] 25.8 µM | [16] 29.9 µM

CCCOC(=O)c1cc(O)c(O)c(O)c1
active: [10] 5.91 µM | [17] 27.7 µM
inactive: [1] | [2] | [3] | [4] | [18] | [5] | [6] | [7] | [8] | [12] | [13] | [14] | [15] | [16]

O=C(OCCCCCCOC(=O)c1ccccc1)c1ccccc1
inactive: [1] | [3] | [4] | [18] | [5] | [6] | [7] | [8] | [9] | [10] | [12] | [13] | [14] | [15] | [16]

O=c1c(-c2ccc(O)cc2)coc2cc(O)cc(O)c12
inactive: [1] | [2] | [3] | [4] | [18] | [5] | [6] | [7] | [8] | [9] | [10] | [12] | [13] | [15]
active: [7] 27.1 µM | [9] 73.5 µM and 168 µM | [14] 29.2 µM | [16] 29.1 µM | [17] 24.2 µM and 100 µM and 25.6 µM

COc1cc(C(=O)NC2CCN(C)CC2)ccc1Nc1ncc2c(n1)N(C1CCCC1)CC(F)(F)C(=O)N2C
inactive: [1] | [2] | [4] | [5] | [6] | [8] | [9] | [10] | [17]
active: [7] 0.709 µM | [11] 1.07 µM | [12] 1.94 µM | [13] 5.9 µM | [14] 22.7 µM | [15] 19.1 µM | [16] 14.6 µM

O=C1CCC(C2CCCCC2)CC1
active: [5] 147 µM | [8] 187 µM | [10] 100 µM [middle of 4 runs] | [12] 166 µM
inactive: [1] | [2] | [4] | [18] | [5] | [6] | [7] | [8] | [9] | [11] | [12] | [13] | [14] | [15] | [16] | [17]

Clc1ccccc1C(c1ccccc1)(c1ccccc1)n1ccnc1
active: [10] 5.21 µM | [13] 31 µM | [14] 14.8 µM | [15] 33.1 µM | [16] 31.3 µM
inactive: [1] | [4] | [18] | [5] | [6] | [7] | [8] | [9] | [12]

C[C@]12CC[C@@H]3c4ccc(O)cc4CC[C@H]3[C@@H]1CCC2=O
inactive: [1] | [2] | [3] | [4] | [18] | [5] | [6] | [7] | [8] | [9] | [10] | [13] | [14] | [15] | [16] | [17]

COc1ccc2cc(S(=O)(=O)N[C@H](CC(=O)N[C@H](Cc3ccc(CN4[C@H](C)CCC[C@@H]4C)cc3)C(=O)N(C)C(C)C)c3ccc4c(c3)OCO4)ccc2c1
active: [10] 11 µM | [11] 11 µM | [12] 11 µM | [13] 5.1 µM | [14] 19.1 µM | [15] 16.4 µM | [16] 11.3 µM
inactive: [1] | [2] | [3] | [18] | [5] | [6] | [7] | [8] | [9] | [17]
